TGFb inhibitor – blocks TGF-b signaling; HepG2 CAGA-GFP TGF-b/SMAD3 reporter, GFP fluorescence, 18 h; TGF-beta stimulated, 500 pg/mL final; Potency, µM (titrated, usually from 46.1 µM), actives largely listed as inhibitors; 1.2% of 410,000 active; note: nearly all actives have a fitted effect of over 65% in size
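GFP signal (ex488/em500-530) from TGF-beta-stimulated HEPG2 CAGA-GFP cells, 500 pg/mL final, 18 h at 37 degrees C in DMEM plus 1% FBS, normalized to unstimulated and DMSO-stimulated controls.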
TDP1 block – inhibitors of human tyrosyl-DNA phosphodiesterase TDP1. recombinant TDP1, AlphaScreen DNA substrate cleavage. Potency, µM (series often up to 130 µM), most hits filed as inhibitors. AID 485290. Q9NUW8. 0.28% of 350,000 active; note: nearly all actives have a fitted effect of over 40% in size
Target sequence (Q9NUW8 whole entry, looked up): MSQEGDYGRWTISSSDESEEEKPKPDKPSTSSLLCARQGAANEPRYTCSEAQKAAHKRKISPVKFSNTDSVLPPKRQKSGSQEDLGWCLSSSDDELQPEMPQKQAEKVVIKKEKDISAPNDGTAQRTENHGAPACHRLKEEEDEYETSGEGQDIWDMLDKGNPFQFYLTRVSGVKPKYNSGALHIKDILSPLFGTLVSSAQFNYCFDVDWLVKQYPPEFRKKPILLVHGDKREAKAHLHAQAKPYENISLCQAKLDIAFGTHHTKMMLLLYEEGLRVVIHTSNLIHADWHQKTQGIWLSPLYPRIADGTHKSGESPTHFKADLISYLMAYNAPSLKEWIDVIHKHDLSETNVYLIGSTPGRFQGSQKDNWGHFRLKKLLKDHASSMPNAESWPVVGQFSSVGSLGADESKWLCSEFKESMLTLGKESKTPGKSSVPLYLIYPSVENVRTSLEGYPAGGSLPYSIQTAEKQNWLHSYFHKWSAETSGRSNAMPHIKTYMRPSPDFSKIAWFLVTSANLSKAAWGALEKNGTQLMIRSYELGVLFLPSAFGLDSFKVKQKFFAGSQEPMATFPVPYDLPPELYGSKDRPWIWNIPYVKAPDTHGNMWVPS
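Tdp1 1 nM final; 15 min RT w/ cpd; substrate 15 nM, 5 min; beads 10 ug/ml, 10 min; AlphaScreen read. Neg ctrl: no enzyme.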
TDP1 cell noCPT – qHTS for Inhibitors of human tyrosyl-DNA phosphodiesterase 1 (TDP1): qHTS in cells in absence of CPT; DT40 Tdp1-/- hTDP1 cells, no CPT, ATP luminescence, 48 h; 15% of 420,000 active; AID 686978, 2013; Potency, µM (highest dose often 46.2 µM), usual class: inhibitors; note: nearly all actives have a fitted effect of over 55% in size
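Camptothecin absent (DMSO only). Human TDP1-complemented DT40 knockout cells, 400 cells/well, 37 °C for minimum 48 hr; ATP measured via CellTiter-Glo, 30 min dark incubation, luminescence.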
HepG2 viability – kills HepG2 cells in TGF-b inhibitor counter-screen | 0.76% of 410,000 active | HepG2 CAGA-GFP viability, ATP luminescence, 18 h | Potency, µM (series often up to 46.1 µM), actives largely listed as cytotoxic
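HepG2 CAGA-GFP cells (1000/well, DMEM with 1% FBS) received compound, then TGF-beta at 500 pg/mL final, and were incubated 18 hours at 37 degrees C. Viability was read by CellTiter-Glo luminescence. Media-only wells were set as complete cell-killing and DMSO as no toxicity.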
TDP1 cell CPT – growth inhibition of DT40 Tdp1-/-;hTDP1 cells with camptothecin (screen for TDP1 inhibitors); chicken DT40 Tdp1-/-;hTDP1 cells + 20 nM CPT, ATP luminescence, 48 h; Potency, µM (top dose mostly 46.2 µM), actives largely listed as inhibitors; 12% of 420,000 active; AID 686979; note: nearly all actives have a fitted effect of over 55% in size
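Cell growth measured by CellTiter-Glo luminescence after a minimum 48 h, 37 C compound exposure with 20 nM CPT in Tdp1-knockout DT40 cells stably expressing hTDP1, seeded 400/well; qHTS titration format.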
IL1B secr inh – inflammasome signaling inhibition, IL-1 beta readout | THP-1 LPS/ATP IL-1B secretion, AlphaLISA, 16 h; active compounds read low | activity change, % at 57.5 µM | 4.7% of 360,000 active | AID 743279; in the data active = activity change below about -50%; inconclusive = mostly about -30% to -49%
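THP-1 cells pretreated 1 hr with compounds (up to 57.5 uM final), then stimulated with LPS (250 ng/mL final) plus ATP (1.25 mM final); secreted IL-1B measured by AlphaLISA after 16 hr, decreased signal indicating inhibition.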
Hits are given with their value; – = inactive; ? = inconclusive; · = no result shown; [ ] = remark or other dose. Only some compounds are listed: those with a hit (about 18% of all), similar ones and a draw of the others. Unless noted, calls come from the whole dose curve; as a rule, active = well fitted curve in the direction sought with a large enough effect; inconclusive = small, poorly fitted or top-dose-only effect, or another doubt; inactive = no such curve, though single readings can be large; an effect the other way counts as inactive or inconclusive.

SMILES | TGFb inhibitor | TDP1 block | TDP1 cell noCPT | HepG2 viability | TDP1 cell CPT | IL1B secr inh
COc1ccc(NC(=O)N(C)C[C@H]2Oc3c(NC(=O)Nc4ccccc4)cccc3C(=O)N([C@H](C)CO)C[C@@H]2C)cc1 | ? | – | – | – | – | –
COC1C(O)C(C)O[C@H](OC2CC[C@@]3(C=O)C4CC[C@]5(C)C(C6=CC(=O)OC6)CC[C@@]5(O)C4CC[C@@H]3C2)C1O (stereo partly specified) | · | – | 0.366µM | · | 0.651µM | ·
CN1CCc2cc3c(c4c2C1Cc1ccccc1-4)OCO3 (stereo unspecified) | ? | · | – | – | – | -54
COC(=O)C1=C(c2ccc(F)cc2OCc2ccccc2)C[C@@H]2CC[C@H]1N2C(=O)NCc1cc(C)oc1C(F)(F)F | – | – | ? | – | 20.6µM | –
C=C1C([C@@H](O)C[C@H](C)C2O[C@@]3(CCCCO3)CC[C@H]2C)OC2CC[C@@]3(CC[C@@H](/C=C/[C@@H](C)C4CC(C)=C[C@]5(O4)O[C@H](C[C@@](C)(O)C(=O)O)CCC5O)O3)OC2[C@@H]1O (stereo partly specified) | · | – | 0.01µM | · | 0.013µM | ·
C[C@H](CO)N1C[C@H](C)[C@@H](CN(C)Cc2ccc(Cl)c(Cl)c2)Oc2c(NC(=O)c3ccncc3)cccc2C1=O | ? | – | ? | – | 21µM | –
COc1ccc(S(=O)(=O)N(C)C[C@H]2Oc3c(NC(=O)NC4CCCCC4)cccc3C(=O)N([C@H](C)CO)C[C@@H]2C)cc1 | ? | – | ? | – | ? | -55
O=C(Oc1ccccc1)N1CCC[C@@]2(CCN(Cc3nccs3)C2)C1 | · | · | – | · | – | ·
COC(=O)[C@H](Cc1ccccc1)N(Cc1ccccc1)S(=O)(=O)N(Cc1ccccc1)[C@@H](Cc1ccccc1)C(=O)OC | – | – | 12µM | – | 23µM | –
CN1CCC[C@@H]1c1cccnc1 | · | – | – | · | – | ·
CSc1nn(-c2ccc(C(=O)OCC(=O)NC(=O)NC(C)C)cc2)c(=S)s1 | – | – | ? | – | – | –
CN1CC[C@@]23CCCCC2C1Cc1ccc(O)cc13 (stereo partly specified) | · | – | –[9.04 µM] | · | –[9.04 µM] | ·
COC(=O)c1c(N)[nH]c(C(=O)c2ccccc2)c1-c1ccc(Cl)cc1 | · | · | ? | · | ? | –
CN1CCN(c2ccccc2NC(=O)c2ccc(-c3ccc(Cl)c(Cl)c3)o2)CC1 | – | – | ? | – | 18µM | -78
CN(C)C1(c2nnnn2CCOC(=O)Nc2ccc(Cl)cc2)CCCCC1 | – | – | 18µM | – | ? | –
C[N+]12CCC(CC1)C(C(O)(c1cccc(Cl)c1)c1cccc(Cl)c1)C2 (stereo unspecified) | – | – | ? | – | – | ?
C[C@]12N[C@@H](Cc3ccccc31)c1ccccc12 | · | – | – | · | – | ·
CN1C(=O)CCS(=O)(=O)[C@H]1c1ccc(Cl)cc1 | · | – | – | · | – | ·
COP(=S)(OC)Oc1ccc(S(N)(=O)=O)cc1 | · | · | – | · | – | ·
CCCc1[nH]nc2c1C(c1ccc(OC)c(Cn3nnc4ccccc43)c1)C(C#N)=C(N)O2 (stereo unspecified) | – | – | ? | – | 26µM | –
O=[N+]([O-])c1ccc(C[n+]2c(-c3ccccc3)cc(-c3ccccc3)cc2-c2ccccc2)cc1 | – | – | 2.31µM | – | 2.59µM | ?
CCC(=O)OC(Cc1ccccc1)(c1ccccc1)[C@H](C)CN(C)C (stereo partly specified) | – | – | ? | – | ? | –
CC(C)[C@H](CO)Nc1nc(Nc2cccc(Cl)c2)c2ncn(C(C)C)c2n1 | · | – | 9.44µM | · | 9.44µM | ·
CN1CCc2cc3c(cc2[C@@H]1O)OCO3 | · | – | · | · | · | ·
CC(C1OC(C)(C)C(O)C1O)C1CC[C@@]2(C)C3=CCC4C(C)(C)C(=O)CC[C@]4(C)C3CC[C@@]12C (stereo partly specified) | · | – | ? | · | ? | ·
SMILES | TGFb inhibitor | TDP1 block | TDP1 cell noCPT | HepG2 viability | TDP1 cell CPT | IL1B secr inh
CC(n1cc(C[C@H](N)C(=O)O)c2ccccc21)n1cc(C[C@H](N)C(=O)O)c2ccccc21 | · | – | – | · | – | ·
Clc1cccc(N2Cc3cc(N4CCOCC4)ccc3-n3nncc3C2)c1 | ? | · | ? | – | 18µM | –
c1ccc2cc3c(cc2c1)-c1cccc2cccc-3c12 | · | – | · | · | · | ·
CN(C)P(=NC(=S)c1cccn1C)(N(C)C)N(C)C | – | – | 4.11µM | – | 8.2µM | –
C[C@H](CO)N1C[C@H](C)[C@@H](CN(C)C(=O)Nc2ccccc2)Oc2c(NC(=O)Nc3ccccc3)cccc2C1=O | ? | – | ? | – | ? | –
Cl/C=C/Cl | · | – | · | · | · | ·
CCOP(=O)(OCC)/C(C#N)=C/c1ccc(Br)cc1 | – | – | – | – | – | –
C#C[C@]1(O)C=C[C@H]2[C@@H]3CCC4=CC(=O)CC[C@@H]4[C@H]3CC[C@@]21CC | · | · | 15µM | · | 15µM | ·
CC(C)(C)c1cc(C=C(C#N)C#N)cc(C(C)(C)C)c1O | ? | – | 0.65µM | – | 0.65µM | -77
CN1C2CCC1CC(OC(c1ccc(F)cc1)c1ccc(F)cc1)C2 (stereo unspecified) | · | – | 7.3µM | · | 6.5µM | ·

Screening results deposited in PubChem BioAssay by National Center for Advancing Translational Sciences (NCATS).
